# PubChem BioAssay AID1490 (National Center for Advancing Translational Sciences (NCATS), 2009)
# Where “and” joins values, the source holds several entries; their conditions need not be identical. Identical values can stand only once. About 11,000 (3.5%) of roughly 310,000 compounds were called active. Roughly 4% stayed inconclusive and do not appear here. This excerpt belongs to a sample that is enriched for actives. Some structures have more than one record in an assay (separate samples or runs), and their calls can disagree. Unmarked numbers belong to inactive results. The call rests on the fitted dose curve; in most records, active means well fitted inhibition curve with a large enough effect; inconclusive means small, poorly fitted or top-dose-only effect, or another doubt; inactive means no such curve, though single readings can be large or run the other way.
# Target: 4'-phosphopantetheinyl transferase ffp (Bacillus subtilis) (UniProt Q9F4F7)
# Assay: qHTS Assay for Inhibitors of Bacillus subtilis Sfp phosphopantetheinyl transferase (PPTase);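 further: the enzyme is Sfp with the accession as filed and its product quenches rhodamine fluorescence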;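 on largest response in the series, negative = inhibition: 0% = enzyme reaction without inhibitor and -100% = no enzyme wells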
# Settings: Biochemical Sfp PPTase activity
# Source text: Assay Submitter: Michael Burkart, University of California, San Diego
# Screening Center PI: Austin, C.P.
# Screening Center: NIH Chemical Genomics Center [NCGC]
# The covalent attachment of a phosphopantetheinyl (4'-PP) arm to a variety of synthases and other proteins is a key posttranslational protein modification. The 4'-PP is installed on the proteins post-translationally from coenzyme A (CoA) on a conserved serine residue by action of phosphopantetheinyl transferase (PPTase) enzymes. Phosphopantetheinylation is essential for synthase activity, and removal of the PPTase gene precludes natural product synthesis in microorganisms, or in the case of fatty acid biosynthesis, renders the organism unviable. PPTase enzymes belong to a distinct structural superfamily. Within bacteria, these enzymes are grouped into two classes based upon primary structure, the AcpS-Type and Sfp-Type PPTases.
# Sfp-type PPTases, corresponding to an activator of surfactin production in Bacillus subtilis, are responsible for modifying type I polyketide and nonribosomal peptide synthases of prokaryotes. Sfp-type PPTases are responsible for the activation of a variety of pathogen-associated virulence factors. Among these compounds are toxins such as mycolactone from Mycobacterium ulcerans, siderophores such as vibriobactin from Vibrio cholerae or mycobactin from Mycobacterium tuberculosis, as well as the mycolic acids which form the waxy cell wall of Mycobacteria. The biosyntheses of these natural products are considered attractive targets for drug design.
# In search of small molecule Sfp-PPTase inhibitors, a fluorescence quenching assay was developed for detection of Bacillus subtilis Sfp-PPTase enzymatic activity in a miniaturized high-throughput format. The consensus ybbr acceptor peptide […] was N-terminally labeled with Black Hole Quencher-2 (BHQ-2) and used in combination with rhodamine-labeled coenzyme A as a co-substrate.
# Inhibition of Sfp-PPTase was detected by recording the fluorescence intensity change over a 30-minute reaction period at a 525 nm excitation and 598 nm emission. Reagents were supplied by Michael Burkart and Timothy Foley, University of California at San Diego.
# This BioAssay deposition is for validation of the developed Sfp-PPtase assay.
# Assay Buffer: 50 mM Hepes-Na pH 7.6, 10 mM MgCl2, 0.01% Nonidet P-40, and 0.01% BSA.
# 3 uL of Sfp-PPTase enzyme (final concentration 15 nM) and 1 uL of substrate mixture (final concentration for rhodamine-CoA and BHQ-2-YbbR 5 uM and 12.5 uM, respectively) dispensed in columns 1, 2, 5 - 48. Columns 1 and 2 used to generate neutral control (uninhibited reaction)
# Three uL of reagents, consisting of buffer (in columns 3 and 4 as negative control) and Sfp-PPTase (in columns 1, 2, 5 - 48) were dispensed into 1,536-well Greiner black solid bottom plate. Compounds (23 nL) were transferred via Kalypsys pintool equipped with 1,536-pin array. The plate was incubated for 15 min at room temperature, followed by the addition of 1 uL substrate to start the reaction. The plate was then centrifuged at 1000 rpm for 15 seconds, and the fluorescence intensity recorded on a ViewLux High-throughput CCD imager (Perkin-Elmer) using standard BODIPY optics (525 nm excitation and 598 nm emission). The plate was then incubated for 30 minutes, and a second read on the ViewLux was performed. The fluorescence intensity difference over the 30-minute period was used to calculate the respective reaction rate for each well.
# Potency means the concentration at half of the fitted maximal effect.
Structure (SMILES),Potency,"largest response in the series, negative = inhibition"
C=C1C(=CC=C2CCC[C@@]3(C)[C@@H]2CC[C@H]3[C@H](C)CCCC(C)C)C[C@@H](O)C[C@@H]1O,,3.54%
COc1ccc(OC)c(CCNC(=O)c2nn(C)c3c2CS(=O)(=O)c2ccccc2-3)c1,,15.7%
COC(=O)c1ccc(NC(=O)CSc2nnc(CNc3ccc(OC)cc3)n2C)cc1,,7.16%
COc1ccccc1OCCNCC(O)COc1cccc2[nH]c3ccccc3c12 (stereo not drawn),50.1 µM (active),-10.5% and 8.7% and -18.4%
N[C@@H](Cc1ccccc1)C(=O)N1CCC(C(=O)NCC(=O)Nc2ccc(F)cc2)CC1,,-3.37%
Cc1ccc(S(=O)(=O)N2CCN(C(=O)N3CCOCC3)CC2)c(C)c1,,12%
CCOC(=O)[C@@H]1[C@H]2COc3cc(OC)ccc3[C@H]2N2C(=O)N(c3ccc(F)cc3)C(=O)[C@]12C,,11.1%
CCOC(=O)c1c(NC(=O)CCC(=O)NCc2ccco2)sc2c1CCCC2,,-8.63%
N=c1n(CCc2ccccc2)c2ccccc2n1Cc1ccccc1F,50.1 µM (active),
O=C(COCc1cc(-c2ccc3c(c2)OCO3)on1)N1CCN(c2cccc(Cl)c2)CC1,,-5.35%
NCCCC[C@@H]1NC(=O)[C@H](CCC(=O)O)NC(=O)c2cc([N+](=O)[O-])cc(I)c2NCC[C@@H](C(N)=O)NC1=O,31.6 µM (active),
Cc1ccc(-c2c3c(=O)n(C)c(=O)n(C)c3cn2-n2cnnc2)cc1,,12.6%
Cc1ccc(CS(=O)(=O)c2ncc(Cl)c(C(=O)Nc3nnc(C)s3)n2)cc1,,-13.2%
Cc1cccc(-n2c(N)c(C(=O)N3CCN(C)CC3)sc2=S)c1,3.55 µM (active),
COc1ccc(N2C(=O)C3C(C2=O)C(C(=O)c2ccccc2)N2CCCC32)cc1 (stereo not drawn),50.1 µM (active),
CN(CC(=O)Nc1ccc(Cl)cc1)C(=O)CNC(=O)c1ccc2ccccc2c1,,1.11%
O=C(CCCN1C(=O)/C(=C/c2ccco2)SC1=S)Nc1ccccc1,31.6 µM (active),
CC(=O)Nc1cccc(-c2csc(Nc3cccc(C)n3)n2)c1,79.4 µM (active),
CCNc1nc(-c2cc3ccccc3o2)cs1,,-14.8%
COc1cccc(C(=O)NC(=O)Nc2nc(C)cc(C(F)(F)F)n2)c1,,14.9%
O=C(c1cc(COc2cccc(C(F)(F)F)c2)on1)N1CCSCC1,,-6.37%
CC(CCO)Nc1nc2c([nH]1)c(=O)n(C)c(=O)n2C (stereo not drawn),,11.2%
CCCc1cc(-c2n[nH]c(=S)n2CC)c2ccccc2n1,,-1.53%
Cc1ccc2nc(Nc3ncc4c(n3)CC(C)(C)CC4=O)nc(C)c2c1,,4.59%

Structure (SMILES),Potency,"largest response in the series, negative = inhibition"
COc1ccccc1N1CCN(CC(=O)NC(=O)NCc2ccco2)CC1,,7.58%
O=C(C[n+]1cc(Br)cc2ccccc21)c1ccc(F)cc1,,4.07%
COc1ccc(Cn2c(=O)cc(C)[nH]c2=S)cc1,,-4.49%
CCN(CC)c1ccc(NC(=O)c2ccc(Cl)nc2)cc1,,2.36%
CCOc1cc(/C=N/NC(=O)c2cc(-c3ccccc3)nc3ccccc23)ccc1O,,10.1%
O=C(NCc1ccccc1Cl)c1ccc2c(=O)n(CC3CCCO3)c(=S)[nH]c2c1 (stereo not drawn),,12.5%
Cc1cc([N+](=O)[O-])ccc1NC(=O)c1ccc(NC(=O)C(C)C)cc1,,6.44%
CCOC(=O)N1CC=C2C(C#N)=C(N)C(C#N)(C#N)[C@H](c3cccs3)[C@H]2C1,,-5.72%
CC(C)NC(=O)c1ccc(Cl)cc1Cl,,26.8%
CC(C)(C)c1cc(=O)n2c(nc3ccccc32)[nH]1,,30.5%
CCOC(=O)c1ccccc1N1C(=O)C2Sc3[nH]c(=O)sc3C(/C=C/c3ccccc3)C2C1=O (stereo not drawn),12.6 µM (active),
O=C(N/N=C/c1cccc(OC(=O)c2ccc([N+](=O)[O-])cc2)c1)c1cccnc1,,10%
Cc1cnc(C(=O)OCc2c(C)cc(C(C)(C)C)cc2C)cn1,,-9.1%
O=c1[nH]c(=O)c2nc3ccccc3nc2[nH]1,,8.31%
CC(C)(Oc1ccc(C2CC2(Cl)Cl)cc1)C(=O)O (stereo not drawn),,18%
Cc1cc(C(=O)Nc2c(C)nn(Cc3ccccc3)c2C)on1,,18.5%
CC1CC(=O)N(CC(=O)Nc2cccc(Cl)c2)c2ccccc2S1(=O)=O (stereo not drawn),,12.1%
COc1cc(C=O)c(Br)cc1OCC(=O)NCc1ccccc1,,11.5%
O=C(Nc1ncc([N+](=O)[O-])s1)C1COc2ccccc2O1 (stereo not drawn),,-25.4%
CCc1ccccc1N(CC(=O)NCCSCc1ccco1)S(C)(=O)=O,17.8 µM (active),
COc1cccc(N(C(=O)c2snc(C(N)=O)c2N)C(C(=O)NCC2CCCO2)c2c[nH]c3ccccc23)c1 (stereo not drawn),,-7.12%
Oc1c(C=Nc2cccc3nsnc23)ccc2ccccc12,44.7 µM (active),
O=P(O)(O)OC[C@H](O)CO,,16.8%
